Assay results: PubChem BioAssay AID651821 (The Scripps Research Institute Molecular Screening Center, 2012)
Screen size: about 370,000 compounds; about 4,700 (1.3%) were called active. The list comes from a sample in which actives are over-represented; it also holds similar structures and randomly drawn compounds. Values without a mark were called inactive.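 How the source made its calls: active means inhibition above the plate cutoff, the mean of all test compounds on that plate plus 3 SD (cut at about 35% in these data); inactive means the rest.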

Test: binders of r(CAG) RNA repeats, primary screen, biochemical, fluorescence (AID 651821);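 further: 0% = DMSO alone and 100% = 100 µM mitoxantrone as full dye displacement; higher means more dye released from RNA so lower well fluorescence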
Conditions: r(CAG) RNA repeat, TO-PRO-1 dye displacement fluorescence; at 3 µM; active compounds read high

SMILES | inhibition
Cc1cc(NS(=O)(=O)c2ccccc2)no1 | -0.66%
CCOc1ccc(C(=O)Nc2ccc(S(=O)(=O)Nc3cc(C)on3)cc2)cc1 | 39.1% (active)
Cc1ccc(CSc2nnc(SCC(=O)NN=Cc3cc(Br)ccc3F)s2)cc1 | 5.78%
C[C@H](CO)N1C[C@H](C)[C@@H](CN(C)C(=O)Nc2ccccc2F)OCc2cn(nn2)CCCC1=O | 0.24%
CCn1c(SCC(=O)N/N=C/c2ccccc2OCC(=O)O)nnc1-c1ccc(C(C)(C)C)cc1 | 18.1%
CCOc1ccccc1-n1c(SCC(=O)N2CCCC2)nnc1-c1ccoc1C | -6.11%
CCN(CC(=O)NCc1cccs1)C(=O)c1cccc(S(=O)(=O)Nc2ccccc2OC)c1 | -2.88%
CCCCNC(=O)C[C@H]1C(=O)N(Cc2ccc(OC)cc2)C2=CCCC[C@@]21C(=O)OCC | -0.31%
CN(C(=O)CSc1nnc(Nc2ccccc2)s1)C1CCS(=O)(=O)C1 (configuration not stated) | 0.39%
O=S1(=O)c2ccc(Br)cc2OC[C@@H](Cc2ccccc2)N1Cc1cn(Cc2ccco2)nn1 | 4.58%
CC(C)CSc1nnc(-c2cccnc2)n1Cc1ccccc1 | -1.04%
O=C(NCCC1=CCCCC1)C1CCN(S(=O)(=O)c2ccc(Cl)s2)CC1 | 1%
NC(=O)c1ncn([C@@H]2O[C@H](C(=O)O)[C@@H](O)[C@H]2O)n1 | 1.22%
COC(=O)c1cc2c(c3c4cc(F)ccc4n(S(=O)(=O)c4ccccc4)c13)C(=O)N(Cc1ccccc1OC)C2 | 16.2%
Cc1ccc(-n2c(COc3ccccc3)nnc2SCC(=O)Nc2ccc3c(c2)OCCO3)cc1 | 7.21%
C=CC1=C(C(=O)O)N2C(=O)[C@@H](NC(=O)/C(=N/OCC(=O)O)c3csc(N)n3)[C@H]2SC1 | 50.2% (active)
CC1(C(=O)NS(=O)(=O)Cc2cccc(Cl)c2)CCN1C(=O)Cc1ccccc1 (configuration not stated) | 12.6%
O=[N+]([O-])c1ccc(NS(=O)(=O)c2ccccc2)c(Cl)c1 | 6.07%
COCC(=O)Nc1cc(C(=O)OC)cc(C(=O)OC)c1 | -0.01%
O=C(NCc1cccs1)C1CCN(S(=O)(=O)c2ccccc2[N+](=O)[O-])CC1 | 7.31%
COC(=O)C1=C(C)N(Cc2cccc(C(F)(F)F)c2)C(=NCc2ccccc2)NC1c1ccc(Cl)cc1 (configuration not stated) | 6.45%
COc1cccc(CNC(=O)[C@H]2CCCN2C(=O)[C@H]2CCCN2C(=O)c2cc(F)cc(F)c2)c1 | -1.44%
C[C@H]1[C@H](c2ccccc2)Oc2cc(Br)ccc2S(=O)(=O)N1Cc1cccc(F)c1 | 3.74%
Cc1cccc(OCC(=O)NC2CC(C)(C)NC(C)(C)C2)c1 | 0.76%

SMILES | inhibition
COc1cccc(CNC(=O)[C@H]2CCCN2C(=O)[C@H]2CCCN2C(=O)c2ccc(F)cc2)c1 | 0.66%
Cc1cc(C)cc(OCC(=O)Nc2cc(NC(=O)COc3cc(C)cc(C)c3)cc(C(=O)O)c2)c1 | 61.8% (active)
O=C(O)c1ccc(NN=CC2=C(N3CCOCC3)/C(=C/c3ccccc3)CC2)cc1 | 48.1% (active)
CCCn1c(C)cc(-c2csc(NC(=O)CCc3nc4ccccc4c(=O)[nH]3)n2)c1C | 24.8%
Cc1ccc(Cc2nnc(SCC(=O)Nc3ccc(C)cc3C)[nH]c2=O)cc1 | 10.1%
CCCC(=O)N1CCC1(C)C(=O)NS(=O)(=O)c1ccc(Cl)cc1 (configuration not stated) | 3.6%
O=C(CSc1nnc(SCc2ccc(Cl)cc2)s1)N/N=C/c1ccccc1Cl | 5.04%
CC(=O)c1ccc(Nc2nc(C(N)c3ccccc3)cs2)cc1 (configuration not stated) | 6.98%
O=C(N[C@H](C(=O)N1CCC[C@H]1C(=O)NCCc1ccccc1Cl)c1ccccc1)c1ccccc1 | 3.45%
Cc1ccc(NS(=O)(=O)c2ccc(N/N=C/c3ccccc3OCC(=O)O)c([N+](=O)[O-])c2)c(C)c1 | 86.9% (active)
CNC(=O)COc1ccc(S(=O)(=O)Nc2ccccc2)cc1 | 0.86%
CCCN1C(=O)c2[nH]nc(-c3ccccc3)c2C1c1ccccc1 (configuration not stated) | 0.38%
Cc1ccc(Nc2nc(-c3ccc(O)cc3O)cs2)nc1 | 36.2% (active)
O=C(CCCN1C(=O)/C(=C\c2ccco2)SC1=S)Nc1cccc2ccccc12 | 40.1% (active)
COC(=O)C12C=C3CC(c4ccccc4)=C3C(=O)N1Cc1[nH]c3ccccc3c1C2 (configuration not stated) | 7.34%
Cc1ccc(S(=O)(=O)N2CCCC2CO)cc1 (configuration not stated) | -2.42%
COc1ccc2c(C)c(CCC(=O)NC3CC3)c(=O)oc2c1C | -3.01%
O=C(NC1CCCC1)C1CSCCS(=O)(=O)N1Cc1ccccc1 (configuration not stated) | 4%
N#Cc1ccc(C(C(=O)NCc2ccccc2)n2c(=O)c(-c3ccco3)nc3ccccc32)cc1 (configuration not stated) | 38.9% (active)
Cc1cc(OC(C)C(=O)Nc2ccc(S(=O)(=O)Nc3onc(C)c3C)cc2)cc(C)c1Cl (configuration not stated) | 75.6% (active)
O=C(Nc1ccc2c(c1)CCC2)c1cccc(S(=O)(=O)N2CCN(c3ccc(F)cc3)CC2)c1 | 13%
COc1ccc(S(=O)(=O)/N=C2\C=C(NS(=O)(=O)c3ccccc3)C(=O)c3ccccc32)cc1 | 63.6% (active)
CCCCN1CCN(C(=O)c2ccc3c(c2)NC(=O)C(C)(C)O3)CC1 | -0.58%
